Laboratory results as given in PubChem BioAssay (NCI).
Compounds without any hit were thinned out: in the full panel of roughly 83,000, 20% have a hit.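 Values shown are percent growth following 48 h exposure of cells in 96-well plates to a single concentration of compound; below 10 was considered active.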 Values without a mark were called inactive. Activity calls are given as the source filed them.

Key:
Experiment in all cases: NCI-60 one-dose screen, 48 h (100 = growth as untreated, 0 = no growth, -100 = all killed)
SR leukemia = conditions: 10 µM unless noted
RPMI-8226 leukemia = conditions: 10 µM unless noted
OVCAR-5 ovarian = conditions: 10 µM unless noted
OVCAR-4 ovarian = conditions: 10 µM unless noted
SK-OV-3 ovarian = conditions: 10 µM unless noted
IGROV1 ovarian = conditions: 10 µM unless noted
OVCAR-3 ovarian = conditions: 10 µM unless noted
HS 578T breast = conditions: 10 µM
NCI/ADR-RES ovarian = conditions: 10 µM unless noted
T-47D breast = conditions: 10 µM unless noted
BT-549 breast = conditions: 10 µM unless noted
MDA-MB-435 melanoma = conditions: 10 µM unless noted
SW-620 colon = conditions: 10 µM unless noted
MCF7 breast = conditions: 10 µM unless noted
HCT-116 colon = conditions: 10 µM unless noted
HCC-2998 colon = conditions: 10 µM
KM12 colon = conditions: 10 µM unless noted
OVCAR-8 ovarian = conditions: 10 µM unless noted

SMILES	growth (SR leukemia)	growth (RPMI-8226 leukemia)	growth (OVCAR-5 ovarian)	growth (OVCAR-4 ovarian)	growth (SK-OV-3 ovarian)	growth (IGROV1 ovarian)	growth (OVCAR-3 ovarian)	growth (HS 578T breast)	growth (NCI/ADR-RES ovarian)	growth (T-47D breast)	growth (BT-549 breast)	growth (MDA-MB-435 melanoma)	growth (SW-620 colon)	growth (MCF7 breast)	growth (HCT-116 colon)	growth (HCC-2998 colon)	growth (KM12 colon)	growth (OVCAR-8 ovarian)
CCCCCCCC(=O)SCC/C=C/[C@@H]1CC(=O)NCc2cccc(n2)C2=N[C@@](C)(CS2)C(=O)N[C@@H](C(C)C)C(=O)O1	13.7%	14.3%	6.82% (active)	18.3%	-31.4% (active)	3.42% (active)	-26.5% (active)	15.4%	6.46% (active)	-14.1% (active)	32%	-9.48% (active)	3.63% (active)	15.5%	-27.7% (active)	-73.4% (active)	3.74% (active)	–
Cc1cc(Nc2ncnc3ccc(NC4=NC(C)(C)CO4)cc23)ccc1Oc1ccn2ncnc2c1	-14.4% (active)	24.3%	14.3%	44.2%	14.6%	-19.6% (active)	46.8%	–	63.3%	32.3%	42.4%	43.9%	18.2%	21.4%	16.1%	18.9%	21.3%	–
Cc1c(CN2CCN(C(=O)[C@H](C)O)CC2)sc2c(N3CCOCC3)nc(-c3cnc(N)nc3)nc12	-3.28% (active)	1.84% (active)	–	-9.47% (active)	-39.1% (active)	-50.1% (active)	3.12% (active)	–	7% (active)	-38% (active)	-3.06% (active)	-9.11% (active)	7.94% (active)	1.68% (active)	5.47% (active)	0.359% (active)	6.74% (active)	-4.51% (active)
CNC(=O)c1cc(COc2nnc(Nc3ccc(Cl)cc3)c3ccoc23)ccn1	61.3%	89.9%	23.5%	-38.4% (active)	-60.8% (active)	24.7%	46.6%	–	15.2%	15.2%	29.8%	73.2%	108%	48.1%	35.5%	94.3%	53.8%	–
CCN1CCN(CCCN(C[C@H]2Cc3ccccc3CN2)[C@H]2CCCc3cccnc32)CC1	53.6%	81.8%	–	89.5%	89.4%	94.5%	84.2%	–	92.1%	103%	79.7%	105%	89.6%	100%	76.4%	102%	87.1%	85.3%
Cn1c(Nc2ccc(C(F)(F)F)cc2)nc2cc(Oc3ccnc(-c4ncc(C(F)(F)F)[nH]4)c3)ccc21	32.1%	86.7%	63.2%	64.7%	6.69% (active)	33.1%	58.8%	–	66.3%	48.5%	37.5%	28.8%	65.5%	82.3%	32.9%	73%	58.3%	–
CCN(CC)CCNC(=O)c1c(C)[nH]c(/C=C2\C(=O)Nc3ccc(F)cc32)c1C	-9.44% (active)	-10.3% (active)	–	23.9%	26.9%	24.6%	67.9%	–	18.4%	80.4%	20.2%	3.92% (active)	-2.88% (active)	7.17% (active)	-59.4% (active)	1.98% (active)	4.04% (active)	1.47% (active)
CCCCCCC1(/C=N/NC(N)=O)NC(=O)NC1=O (stereo not drawn)	102%	111%	89%	98%	83.2%	105%	111%	114%	100%	87.8%	94.1%	101%	104%	91.2%	84.2%	94.5%	97%	–
CCN(CC)Cc1cc(Nc2cc(C(F)(F)F)c(C#N)c3nc4ccccc4n23)ccc1O	12.8%	0.326% (active)	31%	14.2%	-10.8% (active)	28.9%	10.9%	22.8%	6.79% (active)	-1.95% (active)	8.37% (active)	16.9%	14.7%	8.72% (active)	4.67% (active)	20.2%	10.8%	–
O=C(Nc1cccc([N+](=O)[O-])c1)c1ccc(Cl)c(Cl)c1	80.7%	–	94.2%	16.7%	53.3%	47%	53.8%	70%	79%	54.8%	–	92%	96.2%	49%	56.8%	120%	93.8%	43.5%
CCOC(=O)Sc1ncnc2nc[nH]c12	9.18% (active)	–	47.2%	35.1%	23.9%	45.1%	26.4%	76.2%	37%	34.7%	50.7%	33.3%	68.5%	18.7%	31.2%	26.4%	59.3%	18.5%
COc1cc2c(c(OC)c1)C1c3ccccc3NC(=O)N1CC2 (stereo not drawn)	13.2%	16.4%	–	50.4%	52.8%	60.2%	-6.26% (active)	16.4%	1.85% (active)	44%	50.3%	-48.8% (active)	20.5%	18.1%	30.6%	53.4%	26.2%	–
CCc1ccc(/C=C/c2ccc(O)c3ncccc23)[n+](C)c1	7.25% (active)	–	40.9%	35.9%	76.7%	33.4%	-11.4% (active)	23.1%	73.4%	31.2%	65.9%	59.4%	40.7%	53.8%	18.3%	31.6%	40.2%	-12.1% (active)
Cc1ccsc1C(NC(=O)c1ccccc1)c1cc(Cl)c2cccnc2c1O (stereo not drawn)	13.2%	–	46.9%	32%	16%	13.1%	18.8%	31.5%	7.05% (active)	24.1%	35.4%	30.5%	18.8%	21.8%	13.7%	45%	22%	8.81% (active)
O=CC(OC(=O)c1ccccc1)C(OC(=O)c1ccccc1)C(COC(c1ccccc1)(c1ccccc1)c1ccccc1)OC(=O)c1ccccc1 (stereo not drawn)	-12.9% (active)	–	61%	89.9%	98.8%	-38.5% (active)	21.4%	51.8%	92.8%	25.6%	65.6%	45.7%	-37.6% (active)	36.6%	7.51% (active)	96.6%	61%	-17.6% (active)
CCc1ccc(C2=C(O)C(=O)C(c3ccc(CC)cc3)=C(O)C2=O)cc1	-18.5% (active)	–	-0.569% (active)	-0.208% (active)	-9.04% (active)	-36.3% (active)	-47.2% (active)	-21.6% (active)	-18.5% (active)	7.67% (active)	-23% (active)	3.73% (active)	2.8% (active)	2.11% (active)	1.12% (active)	–	-1.36% (active)	-59% (active)
COc1cc(Nc2ncc(F)c(Nc3ccc4c(n3)N(COP(=O)(O)O)C(=O)C(C)(C)O4)n2)cc(OC)c1OC	21.6%	46.4%	17.6%	44.1%	-41.4% (active)	-17.6% (active)	43.4%	–	20.5%	14.4%	1.78% (active)	26.5%	–	25.7%	22.1%	66.8%	11.7%	–
Cc1nn(-c2ccccc2)c2c1N=c1s/c(=C\c3cn(-c4ccccc4)nc3-c3ccc(Cl)cc3)c(=O)n1C(C)N2 (stereo not drawn)	123%	49%	101%	93.2%	102%	–	109%	87.8%	97.8%	103%	105%	88.6%	103%	90.6%	75.2%	–	91.8%	–
